# Laboratory results published in PubChem BioAssay.
# Activity calls are given as the source filed them.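 How the source made its calls, unless noted: active means visually confirmed hit in the image check and inhibition above 20%; inconclusive means visually confirmed hit but inhibition not above 20%; inactive means no visual hit in the image check.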
# What was measured:
# [1] = inhibitors of TNFa-induced NFkB p65 translocation, primary screen, imaging, HUVEC, MLSMR starter and 10KST1 sets (AID 438;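 active means inhibition above 20% together with a positive visual image hit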;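 further: compound added about 3h40 before a 20 min TNFalpha stimulation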;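 on inhibition: signal is the nuclear over cytoplasmic p65 intensity ratio per well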); details: HUVEC TNFa-induced p65 nuclear translocation; cell count: measured here: nuclei count (cytotoxicity indicator), at 2.08 µM; inhibition: at 2 µM, stronger effect = higher value, 0% TNFa-plus-vehicle, 100% no-TNFa wells
# [2] = reduction of polyQ htt aggregates in cells – imaging, exon1htt(103Q)mCFP cells, high-content imaging, primary screen (AID 483;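 active means visual image review flags a hit and inhibition of aggregation exceeds 20%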;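 further: compound exposure lasted 3 days before fixation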;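 on nuclei count: percent of the per-plate median nuclei count of sample wells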); details: exon1htt(103Q)mCFP cell line, aggregate imaging, at 2 µM; inhibition of aggregation: stronger effect = higher value; nuclei count: measured here: cell count, toxicity
# [3] = endothelial E-selectin expression blockers – imaging, HUVEC, immunofluorescence, MLSMR starter and 10KST1 sets, primary screen (AID 487); details: HUVEC TNFalpha-induced E-selectin immunofluorescence imaging, at 2 µM; inhibition: stronger effect = higher value; nuclei count: measured here: cell number, toxicity;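 on inhibition: signal is fraction of cell area covered by stained E-selectin grains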;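 on nuclei count: 100% = median nuclei count of all wells on the same plate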
# [4] = target: Voltage-gated potassium channel subunit beta-2 (Rattus norvegicus) (UniProt P62483); assay: inhibitors of rat Kvbeta2 reductase activity – biochemical, NADPH fluorescence, primary screen (AID 622;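 active means fluorescence slope higher than the sample average by over 3 SD, cut at about -0.22 in these data, passing the limit was not always enough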;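 further: slope of raw intensity against log time taken from 70 to 1610 s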); details: recombinant KvBeta, 4-cyanobenzaldehyde reduction, at 10 µM, stronger effect = higher value
# Voltage-gated potassium channel subunit beta-2 (Rattus norvegicus), sequence (P62483 whole entry, looked up): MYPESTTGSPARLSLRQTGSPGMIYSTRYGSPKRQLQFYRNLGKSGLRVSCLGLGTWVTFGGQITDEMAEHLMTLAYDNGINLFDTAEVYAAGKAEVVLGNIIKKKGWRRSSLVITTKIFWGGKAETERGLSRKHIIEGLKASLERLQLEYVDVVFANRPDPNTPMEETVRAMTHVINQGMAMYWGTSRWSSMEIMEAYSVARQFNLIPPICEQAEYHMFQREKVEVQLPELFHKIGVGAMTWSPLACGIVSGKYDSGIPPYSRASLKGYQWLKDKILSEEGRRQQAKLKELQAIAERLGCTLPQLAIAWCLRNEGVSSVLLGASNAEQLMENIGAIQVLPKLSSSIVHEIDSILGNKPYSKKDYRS
# [5] = target: Voltage-gated potassium channel subunit beta-2 (Rattus norvegicus) (UniProt P62483); assay: enhancers of rat Kvbeta2 NADPH turnover – biochemical, NADPH fluorescence, primary screen (AID 623;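 active means NADPH fluorescence slope more negative than the mean of all samples by about 3 SD, 99.7% confidence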;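 further: fluorescence intensity change per second fitted from 20 to 320 s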); details: Recombinant KvBeta, NADPH fluorescence decrease slope, 10 min; at 10 µM; stronger effect = lower value
# [6] = target: Alpha-2C adrenergic receptor (Homo sapiens) (UniProt P18825); assay: compounds altering alpha2C-coupled GIRK flux – cell-based, HEK293 alpha2C/GIRK1/2, thallium flux, primary screen (AID 624;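 active means fluorescence slope after compound addition differing from the mean of all screened samples at 99.7% confidence, in either direction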;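 further: slope of fluorescence ratio to pre-addition baseline per second over 15 to 24 s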); details: thallium flux BTC fluorescence, at 10 µM, actives lie on both sides
# Alpha-2C adrenergic receptor (Homo sapiens), sequence (P18825 whole entry, looked up): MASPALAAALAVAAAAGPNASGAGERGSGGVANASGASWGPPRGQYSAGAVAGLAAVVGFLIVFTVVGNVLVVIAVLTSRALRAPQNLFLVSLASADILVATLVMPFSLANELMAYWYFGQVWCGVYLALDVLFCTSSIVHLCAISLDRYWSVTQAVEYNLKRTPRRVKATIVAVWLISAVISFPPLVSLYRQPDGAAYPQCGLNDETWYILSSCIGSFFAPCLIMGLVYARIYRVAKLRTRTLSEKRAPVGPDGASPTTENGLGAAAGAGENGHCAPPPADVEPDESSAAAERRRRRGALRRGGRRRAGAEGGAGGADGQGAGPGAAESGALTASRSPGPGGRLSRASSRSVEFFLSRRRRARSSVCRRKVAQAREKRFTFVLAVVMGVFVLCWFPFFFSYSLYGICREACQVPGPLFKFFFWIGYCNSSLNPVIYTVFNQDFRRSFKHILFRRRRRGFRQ
# [7] = blockers of RIG-like receptor reporter activation – cell-based, Sendai virus stimulus, luciferase, 10K MLSCN set, TLR/RLR signaling modifier project, primary screen (AID 602276;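 active means inhibition at or above 50% at 10 µM; inactive means inhibition below 50%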;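 further: firefly luciferase from ISG56 promoter only with Renilla not read in this screen; 0% = Sendai virus plus DMSO and 100% = medium plus DMSO without virus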); details: HEK293 RL24 IRF3 luciferase reporter, at 10 µM, stronger effect = higher value
# [8] = TLR3 IRF3 reporter activation blockers – cell-based, poly I:C stimulus, luciferase, 10K MLSCN set, primary screen (AID 602277;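 active means inhibition of the reporter signal at or above 50%; inactive means inhibition below 50%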); details: HEK293-TLR3 RL24 IRF3 luciferase reporter, at 10 µM, stronger effect = higher value
Compound,cell count [1],inhibition [1],inhibition of aggregation [2],nuclei count [2] [%],inhibition [3],nuclei count [3] [%],fluorescence slope [4],NADPH fluorescence slope [5],slope [6],inhibition [7],inhibition [8]
COc1cc2c(cc1OC)C(c1cccnc1)CC(=O)N2 (stereo not drawn),481,-7.4% (inactive),-12.3% (inactive),71.7,-30.8% (inactive),117,-0.513 (inactive),-2.9e-05 (inactive),0.00629 (inactive),9.14% (inactive),14.4% (inactive)
CCC(C(=O)N1CCc2cc(OC)c(OC)cc2C1)c1ccccc1 (stereo not drawn),598,5% (inactive),-8.2% (inactive),88.6,11.7% (inactive),103,-0.478 (inactive),5.9e-06 (inactive),0.00474 (inactive),3.51% (inactive),6.78% (inactive)
CCOc1ccccc1C(=O)Nc1nnc(CC)s1,537,-12% (inactive),12.2% (inactive),59.9,-6.2% (inactive),88,-0.428 (inactive),-2.5e-05 (inactive),0.00564 (inactive),-6.19% (inactive),-13.4% (inactive)
O=C(COC(=O)C1CCN(S(=O)(=O)c2cccs2)CC1)c1cc2ccccc2o1,536,-8.3% (inactive),-0.1% (inactive),98.7,-97.6% (inactive),112,-0.501 (inactive),-1.4e-05 (inactive),0.00534 (inactive),12.4% (inactive),31.7% (inactive)
c1ccc(OCc2nc(-c3ccccc3)no2)cc1,300,2.6% (inactive),12.9% (inactive),87.7,-72.6% (inactive),91.1,-0.539 (inactive),4.5e-05 (inactive),0.0046 (inactive),-80.4% (inactive),-193% (inactive)
CCCOc1ccc(OCCSc2ncccn2)cc1,811,-13% (inactive),24.7% (inactive),108,-93.3% (inactive),108,-0.454 (inactive),2.1e-05 (inactive),0.0061 (inactive),-39.4% (inactive),-92% (inactive)
NCCN1CCN(CCN)CC1,728,-10% (inactive),-4.6% (inactive),116,-23.9% (inactive),132,-0.436 (inactive),-1.1e-05 (inactive),0.00707 (inactive),12.2% (inactive),18.8% (inactive)
CCCCN(C)C(=O)c1ccc(CS(=O)(=O)c2ccccc2C)o1,315,-10.4% (inactive),10.5% (inactive),65.2,-44.3% (inactive),111,-0.569 (inactive),-1.2e-05 (inactive),0.00658 (inactive),7.73% (inactive),13.7% (inactive)
COc1ccccc1Nc1ccc(C(=O)NC2CCCCC2)cn1,406,1% (inactive),1.1% (inactive),108,-13.6% (inactive),110,-0.39 (inactive),-5.7e-05 (inactive),0.00711 (inactive),-10.5% (inactive),-22.4% (inactive)
O=C(O)C1CC(=O)N(CCOc2ccccc2)C1 (stereo not drawn),407,4.7% (inactive),10.8% (inactive),86.7,-59.8% (inactive),101,-0.41 (inactive),4.3e-05 (inactive),0.00593 (inactive),0.323% (inactive),15.8% (inactive)
CC(C)(C)C(=O)CCN1C(=O)C2(OCCO2)c2ccccc21,702,-4.9% (inactive),-30.1% (inactive),118,-140% (inactive),123,-0.497 (inactive),-2.7e-05 (inactive),0.00626 (inactive),11.4% (inactive),22.3% (inactive)
CCCCCn1c(CCNC(=O)CCC)nc2ccccc21,635,3.4% (inactive),-4.9% (inactive),55,-30.5% (inactive),104,-0.552 (inactive),-4.5e-05 (inactive),0.00652 (inactive),10.2% (inactive),40.2% (inactive)
CCCC1(CCC)NC(=O)NC1=O,548,-3.3% (inactive),-41.1% (inactive),65.5,-34.4% (inactive),107,-0.491 (inactive),-4.7e-05 (inactive),0.00587 (inactive),6.49% (inactive),14.1% (inactive)
CCOC(=O)Cn1nc(-c2ccc(Cl)cc2)cc1N,285,15.6% (inactive),-12% (inactive),99.9,-2.9% (inactive),111,-0.501 (inactive),-8.2e-05 (inactive),0.00497 (inactive),-5.22% (inactive),-25.8% (inactive)
COc1ccc2nc(N3CCC(C)CC3)c(C#N)cc2c1,380,7.3% (inactive),-10.6% (inactive),108,-59.3% (inactive),66.6,-0.587 (inactive),-9e-06 (inactive),0.00372 (inactive),-48.2% (inactive),-170% (inactive)
Cc1cc(NC(=O)CCCN2C(=O)c3cccnc3C2=O)no1,429,5.6% (inactive),17.7% (inactive),100,-64.2% (inactive),79.6,-0.459 (inactive),1.6e-05 (inactive),0.00763 (inactive),-4.41% (inactive),13.4% (inactive)
CCc1ccc(N2CC34C=CC(O3)C(C(=O)OC)C4C2=O)cc1 (stereo not drawn),535,4% (inactive),11.3% (inactive),85.3,-7.9% (inactive),101,-0.589 (inactive),6.6e-06 (inactive),0.00784 (inactive),7.96% (inactive),30.4% (inactive)
COC(=O)Nc1sc2c(c1C(N)=O)CCCCCC2,522,2% (inactive),18.9% (inactive),95.2,-53.8% (inactive),92,-0.509 (inactive),-5.2e-05 (inactive),0.00644 (inactive),5.06% (inactive),17.8% (inactive)
CCCn1cnc2c(cnn2-c2ccc(F)cc2)c1=O,451,5.5% (inactive),11.2% (inactive),85.6,-41.5% (inactive),124,-0.536 (inactive),1.4e-05 (inactive),0.00574 (inactive),-35.2% (inactive),-147% (inactive)
C=CCN1C(=O)C2(C(C#N)=C(N)Oc3n[nH]c(CCC)c32)c2ccccc21 (stereo not drawn),389,3.2% (inactive),-32.8% (inactive),95.3,-37.6% (inactive),114,-0.625 (inactive),-3.8e-05 (inactive),0.00735 (inactive),11.3% (inactive),16.8% (inactive)
COc1ccccc1NC(=O)N(C1CCCC1)C1CCN(C(C)=O)CC1,830,18.5% (inactive),-7% (inactive),98,-61.6% (inactive),123,-0.582 (inactive),-3.7e-05 (inactive),0.00578 (inactive),12.4% (inactive),34.4% (inactive)
O=C(NC1(C(=O)NC2CCCCC2)CCCCC1)c1ccc2c(c1)OCO2,578,6.3% (inactive),16.2% (inactive),96.2,-45.8% (inactive),91.4,-0.524 (inactive),-3.1e-05 (inactive),0.00509 (inactive),7.94% (inactive),19% (inactive)
O=C(CCn1c(=S)[nH]c2cc3c(cc2c1=O)OCO3)N1CCN(C2CCCCC2)CC1,473,4.3% (inactive),4.1% (inactive),129,28.2% (inactive),85.3,-0.476 (inactive),-9.8e-07 (inactive),0.00668 (inactive),3.29% (inactive),33.1% (inactive)
C/C(Cl)=C/Cn1c(SCc2ccc(Cl)cc2)nc2c1c(=O)[nH]c(=O)n2C,551,-9.4% (inactive),10.9% (inactive),108,15% (inactive),96.1,-0.513 (inactive),-2.3e-05 (inactive),0.00751 (inactive),4.08% (inactive),12% (inactive)
CN(C)CCCNC(=O)c1ccc(CN(c2ccccc2)S(C)(=O)=O)cc1,641,1% (inactive),-1.7% (inactive),101,25.8% (inactive),84.7,-0.43 (inactive),-0.000115 (inactive),0.00575 (inactive),8.82% (inactive),24.2% (inactive)
O=C(Nc1ccc2c(c1)OCO2)c1cc2ncc(Br)cn2n1,588,6.6% (inactive),-4.4% (inactive),107,-73.8% (inactive),104,-0.624 (inactive),1.6e-05 (inactive),0.00236 (inactive),5.44% (inactive),11.5% (inactive)
Cc1cccc(NC(=O)CC(C)(C)C)c1,349,-6.6% (inactive),12% (inactive),95.6,-1.1% (inactive),99.8,-0.369 (inactive),2.2e-05 (inactive),0.00657 (inactive),10.5% (inactive),6.01% (inactive)
Cc1c(NC(=O)c2ccc(CN3CCc4ccccc4C3)cc2)c(=O)n(-c2ccccc2)n1C,593,-5.6% (inactive),-45.4% (inactive),110,-70.8% (inactive),142,-0.403 (inactive),-4.1e-05 (inactive),0.0063 (inactive),5.86% (inactive),7.1% (inactive)
